In all, about 5,500 compounds went through this assay and about 2,000 (36%) were called active. Inconclusive results (about 18%) are left out. Cut-off read from the data, not from the text of the source: active = normalized growth mostly below about 0.91 (no sharp cut-off); inconclusive = no clear call, values can overlap the other calls; inactive = mostly above about 0.92. The list shows a part of the results.
Assay: chemical genetic growth profiling, strain panel (AID 1159580);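 note: tested at 20 µM; growth read once vehicle control cultures reached saturation at 30 °C; 1 = growth at the plate median or of vehicle wells; lower values mean less growth of the strain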
Details: S. cerevisiae deletion strains, growth OD
[1] = locus YAR019C, strain CDC15, active compounds read low
[2] = locus YBL105C, strain PKC1, active compounds read low
[3] = locus YBR135W, strain CKS1, active compounds read low
[4] = locus YBR136W, strain MEC1, active compounds read low
[5] = locus YBR160W, strain CDC28, active compounds read low
[6] = locus YDL017W, strain CDC7, active compounds read low
[7] = locus YDL028C, strain MPS1, active compounds read low
[8] = locus YDL101C, strain DUN1, active compounds read low
[9] = locus YDL108W, strain KIN28, active compounds read low
[10] = locus YDL132W, strain cdc53, active compounds read low
[11] = locus YDL214C, strain PRR2, active compounds read low
[12] = locus YDR052C, strain DBF4, active compounds read low
[13] = locus YDR054C, strain cdc34, active compounds read low
[14] = locus YDR226W, strain ADK1, active compounds read low
[15] = locus YDR477W, strain SNF1, active compounds read low
[16] = locus YER123W, strain YCK3, active compounds read low
[17] = locus YER133W, strain GLC7, active compounds read low
[18] = locus YFL009W, strain cdc4, active compounds read low
[19] = locus YFL029C, strain CAK1, active compounds read low
[20] = locus YFR003C, strain YPI1, active compounds read low
[21] = locus YFR019W, strain FAB1, active compounds read low
[22] = locus YFR028C, strain CDC14, active compounds read low
[23] = locus YGR040W, strain KSS1, active compounds read low
[24] = locus YGR052W, strain FMP48, active compounds read low
[25] = locus YGR092W, strain DBF2, active compounds read low
[26] = locus YHR030C, strain SLT2, active compounds read low
[27] = locus YHR079C, strain IRE1, active compounds read low
[28] = locus YHR082C, strain KSP1, active compounds read low
[29] = locus YHR205W, strain SCH9, active compounds read low
[30] = locus YIL147C, strain SLN1, active compounds read low
[31] = locus YJL095W, strain BCK1, active compounds read low
[32] = locus YJL128C, strain PBS2, active compounds read low
[33] = locus YJL157C, strain FAR1, active compounds read low
[34] = locus YJR016C, strain ILV3, active compounds read low
[35] = locus YJR066W, strain TOR1 (second series), active compounds read low
[36] = locus YJR066W, strain TOR1, active compounds read low
[37] = locus YKL048C, strain ELM1, active compounds read low
[38] = locus YKL067W, strain YNK1, active compounds read low
[39] = locus YKL101W, strain HSL1, active compounds read low
[40] = locus YKL193C, strain SDS22, active compounds read low
[41] = locus YKL203C, strain TOR2, active compounds read low
[42] = locus YLR113W, strain HOG1, active compounds read low
[43] = locus YLR133W, strain CKI1, active compounds read low
[44] = locus YLR403W, strain SFP1, active compounds read low
[45] = locus YML070W, strain DAK1, active compounds read low
[46] = locus YMR001C, strain CDC5, active compounds read low
[47] = locus YMR205C, strain PFK2 (second series), active compounds read low
[48] = locus YMR277W, strain FCP1, active compounds read low
[49] = locus YNL006W, strain LST8, active compounds read low
[50] = locus YNL020C, strain ARK1, active compounds read low
[51] = locus YNL161W, strain CBK1, active compounds read low
[52] = locus YNL183C, strain NPR1, active compounds read low
[53] = locus YNL207W, strain RIO2, active compounds read low
[54] = locus YNL222W, strain SSU72, active compounds read low
[55] = locus YNL307C, strain MCK1 (second series), active compounds read low
[56] = locus YOL078W, strain AVO1, active compounds read low
[57] = locus YOL136C, strain PFK27, active compounds read low
[58] = locus YOR061W, strain CKA2, active compounds read low
[59] = locus YOR119C, strain RIO1, active compounds read low
[60] = locus YOR231W, strain MKK1, active compounds read low
[61] = locus YOR329C, strain SCD5, active compounds read low
[62] = locus YPL031C, strain PHO85, active compounds read low
[63] = locus YPL153C, strain RAD53, active compounds read low
[64] = locus YPL204W, strain HRR25, active compounds read low
[65] = locus YPL209C, strain IPL1, active compounds read low
[66] = locus YPL256C, strain CLN2, active compounds read low
[67] = locus YPR025C, strain CCL1, active compounds read low
[68] = locus YPR106W, strain ISR1, active compounds read low
[69] = locus YPR111W, strain DBF20, active compounds read low
[70] = strain NNK1, active compounds read low
[71] = strain TSCII, active compounds read low

Measured: normalized growth

O=C(NNc1ccccc1)c1cc(-c2ccc(Cl)cc2)oc1C(F)(F)F
active: [15] 0.615 | [16] 0.522 | [17] 0.629 | [23] 0.622 | [24] 0.38 | [25] 0.434 | [26] 0.289 | [28] 0.5 | [31] 0.293 | [36] 0.456 | [37] 0.762 | [38] 0.686 | [39] 0.521 | [41] 0.636 | [42] 0.234 | [43] 0.678 | [44] 0.653 | [45] 0.465 | [47] 0.667 | [50] 0.683 | [55] 0.549 | [59] 0.684 | [60] 0.46 | [62] 0.443 | [63] 0.339 | [64] 0.58 | [66] 0.492
inactive: [1] 0.947 | [2] 0.952 | [3] 0.934 | [4] 0.952 | [5] 0.942 | [6] 0.949 | [7] 0.957 | [8] 0.973 | [9] 0.95 | [10] 0.953 | [11] 0.714 | [12] 0.956 | [13] 0.94 | [14] 0.951 | [18] 0.958 | [19] 0.943 | [20] 0.958 | [21] 0.779 | [22] 0.942 | [27] 0.541 | [29] 0.624 | [30] 0.96 | [32] 0.975 | [33] 0.75 | [34] 0.95 | [35] 0.66 | [40] 0.954 | [46] 0.942 | [48] 0.953 | [49] 0.96 | [51] 0.944 | [52] 0.697 | [53] 0.959 | [54] 0.931 | [56] 0.952 | [57] 0.727 | [58] 0.795 | [61] 0.957 | [65] 0.926 | [67] 0.951 | [68] 0.933 | [69] 0.931 | [70] 0.939 | [71] 0.95

O=C(Nc1ccncc1)c1cc(-c2ccccc2)oc1C(F)(F)F
active: [42] 0.843
inactive: [1] 0.99 | [2] 0.985 | [3] 0.991 | [4] 0.988 | [5] 0.983 | [6] 0.991 | [7] 0.993 | [8] 0.992 | [9] 0.991 | [10] 0.979 | [11] 0.953 | [12] 0.989 | [13] 0.981 | [14] 0.989 | [15] 0.973 | [16] 0.946 | [17] 0.976 | [18] 0.99 | [19] 0.984 | [20] 0.99 | [21] 0.993 | [22] 0.984 | [23] 0.962 | [24] 1 | [25] 0.949 | [26] 1 | [27] 0.941 | [28] 1.01 | [29] 0.998 | [30] 0.994 | [31] 0.991 | [32] 0.958 | [33] 0.952 | [34] 0.988 | [35] 0.937 | [36] 1.03 | [37] 0.976 | [38] 0.968 | [39] 0.977 | [40] 0.988 | [41] 1.04 | [43] 0.975 | [44] 0.987 | [45] 0.951 | [46] 0.996 | [47] 0.973 | [48] 0.993 | [49] 0.992 | [50] 0.985 | [51] 0.982 | [52] 0.965 | [53] 0.98 | [54] 0.977 | [55] 0.976 | [56] 0.988 | [57] 0.953 | [58] 0.991 | [59] 1.03 | [60] 0.908 | [61] 0.998 | [62] 0.964 | [63] 0.959 | [64] 0.953 | [65] 0.976 | [66] 0.868 | [67] 0.99 | [68] 0.979 | [69] 0.98 | [70] 0.993 | [71] 0.989
